# From PubChem
# A selection: hits, their analogues and other compounds. The true share with any hit is near 8%.
# HT1080-NT tox – qHTS for induction of synthetic lethality in tumor cells producing 2HG: qHTS for the HT-1080-NT fibrosarcoma cell line; HT-1080-NT fibrosarcoma viability, CellTiter-Glo ATP luminescence, 48 h; Potency, µM (highest dose often 46.1 µM), actives largely listed as cytotoxic; 360,000 tested, 1.6% active;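 also: NT is the 2HG producing partner of a matched IDH1 knockdown line; nearly all actives have a fitted effect of over 55% in size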
#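 Read-out is CellTiter-Glo luminescence after 10 minutes at room temperature, following 48 hours' compound treatment of HT-1080-NT cells (750 cells/well, RPMI, 5% FBS, 37 degrees C).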
# KB-V1 MDR tox – qHTS assay for MDR1-selective chemotherapeutics: Primary screen using the drug-selected MDR subline cells KB-V1. KB-V1 MDR cells viability, CellTiter-Glo, 72 h. Potency, µM (top dose mostly 46.1 µM), most hits filed as cytotoxic. 400,000 tested, 3.4% active; also: nearly all actives have a fitted effect of over 60% in size
#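 Compound-treated KB-V1 multidrug-resistant cells, 72 h, 37 degrees C; viability by CellTiter-Glo. Fitted qHTS curves give the values.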
# MCF10A rerep – A quantitative high throughput screen for small molecules that induce DNA re-replication in MCF 10a normal breast cells | MCF 10A DNA re-replication, Hoechst nuclear intensity, 48 h | Potency, µM (doses to about 46.1 µM), most hits filed as activators | 350,000 tested, 2.9% active; also: nearly all actives have a fitted effect of over 50% in size
# SW480 rerep – A quantitative high throughput screen for small molecules that induce DNA re-replication in SW480 colon adenocarcinoma cells | SW480 DNA re-replication, Hoechst DNA content imaging, 48 h | Potency, µM (highest dose often 46.1 µM), most hits filed as activators | 340,000 tested, 1.8% active; also: nearly all actives have a fitted effect of over 55% in size
#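 Hoechst fluorescence of nuclei (405 nm excitation, 500-530 nm emission) measured by plate-scanning imager after 48 hr compound exposure at 37 C; re-replication scored as increased number of nuclei with elevated intensity.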
# HT1080 IDH1KD tx – qHTS for induction of synthetic lethality in tumor cells producing 2HG: qHTS for the HT-1080-IDH1KD cell line; 360,000 tested, 2% active; Potency, µM (top dose mostly 46.1 µM), hits mostly cytotoxic; HT-1080 IDH1 knockdown viability, ATP luminescence, 48 h; AID 686971, 2013
#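 In this qHTS, HT-1080 cells depleted of IDH1 are exposed for 48 h at 37 °C to compound titrations. Toxicity is scored from CellTiter-Glo luminescence, with DMSO as full viability and medium alone as none.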
# KB-3-1 cytotox – qHTS assay for MDR1-selective chemotherapeutics: Primary screen using the parental adenocarcinoma cell KB-3-1. Potency, µM (doses to about 46.1 µM), most hits filed as cytotoxic. KB-3-1 viability, CellTiter-Glo ATP luminescence, 72 h. AID 1347075, 2019. 400,000 tested, 1.4% active; also: nearly all actives have a fitted effect of over 60% in size
#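 Cells are dispensed, compounds pinned in, plates held at 37 °C for 72 h, then CellTiter-Glo is added and luminescence read after 10 minutes. Cell line: parental KB-3-1 in phenol-red-free DMEM, 10% FBS.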
# Numbers stand for hits; . = inactive; ? = inconclusive; / = no result shown; ! = a repeat was not active; [ ] = dose if it differs, or a comment. Calls follow the shape of the dose curve; as a rule, active = well fitted curve in the direction sought with a large enough effect; inconclusive = small, poorly fitted or top-dose-only effect, or another doubt; inactive = no such curve, though single readings can be large; an effect the other way counts as inactive or inconclusive.
SMILES,HT1080-NT tox,KB-V1 MDR tox,MCF10A rerep,SW480 rerep,HT1080 IDH1KD tx,KB-3-1 cytotox
Cc1onc(-c2c(F)cccc2Cl)c1C(=O)Nc1cc(S(=O)(=O)N2CCCCC2)ccc1O,?,23.1µM,?,.,.,?
CCOc1cc(C(=S)N2CCOCC2)ccc1OC(=O)c1ccccc1,.,.,.,.,.,.
CC1(C)CC(=O)C(C=Nc2ccc(C(=O)c3ccccc3)cc2N=CC2=C(O)CC(C)(C)CC2=O)=C(O)C1,.,.,5.8µM,?,.,?
Cc1ccc(-c2cc(NC(=O)C(C)Oc3ccc(C)c(C)c3)on2)cc1 (centres undefined),/,.,/,/,/,.
O=c1[nH]c(=O)n(-c2ccccc2)c2c1C(C(F)(F)F)(C(F)(F)F)N=C(CCC1CCCCC1)N2,.,5.2µM,16µM,?,.,.
O=C(NCCc1ccccc1)[C@@H]1CC=C[C@@H]2CCN(C3CC3)C(=O)[C@@H]21,/,.,/,/,/,.
N#Cc1c(-c2ccccc2)c(-c2ccccc2)nn(CC(=O)NNC(=O)Nc2ccc(Cl)cc2)c1=O,6.51µM,.,?,?,5.8µM,18.4µM
Cc1nc(N2CCCC2)ncc1C(=O)N1CCN(c2ccc(Cl)cc2)CC1,/,.,/,/,/,.
Nn1c(Cc2cccc3ccccc23)nnc1SCc1ccccc1,.,16.4µM,?,.,.,.
Oc1c(C(c2cccc(Cl)c2)N2CCOCC2)sc2nc(-c3ccco3)nn12 (centres undefined),/,.,/,/,/,.
COc1ccc(C2CC(=O)N(CC(=O)Nc3ccc(C(C)=O)cc3)c3ccccc3S2)cc1OC (centres undefined),/,?,/,/,/,.
O=C(C[N+]1(CC#Cc2ccccc2)CCCCC1)c1ccccc1,.,.,.,.,.,.
Cc1cccc(-c2nc(CN3CCCC(C(=O)NC4CCCCC4)C3)c(C)o2)c1 (centres undefined),?,21µM,?,.,?,?
COc1cc(C2CC(=O)Nc3cc(C)c(C)cc32)cc(OC)c1OC (centres undefined),?,16.4µM,?,?,?,9.2µM
CCCS(=O)(=O)c1c(S(=O)(=O)CCC)c2c3ccccc3ccn2c1C(=O)OC,.,?,.,.,.,.
CC(C)CN1C(=O)c2ccc(NC(=O)c3cccs3)cc2C1=O,.,13µM,?,.,?,.
COc1ccc(-c2nn(C)c3sc(C(=O)Nc4cccc(F)c4)cc23)cc1OC,/,?,/,/,/,.
CN(Cc1ccc(F)cc1)C(=O)C(c1ccccc1)c1ccccc1,.,.,.,?,.,.
COC(=O)[C@@H]1C[C@]2(OC(=O)c3ccccc3)C=CC(=O)C[C@@H]2N1C(=O)OCc1ccccc1,?,.,16µM,21µM,?,?
C#CCOCCOCCOCCNc1nc(N2CCN(C(=O)CCCCCCCCCCNC(=O)[C@H](CCCCN)n3cc(CCO)nn3)CC2)nc(N2CCN(C(=O)CCCCCCCCCCNC(=O)[C@H](CCCCN)n3cc(C[C@@H](C)CC)nn3)CC2)n1,?,.,?,.[9.22 µM],?,.
O=C(Cn1cnc2c(cnn2-c2ccc(F)cc2)c1=O)N1CCCc2ccccc21,.,2.9µM,.,.,.,?
Cc1nc(-c2ccc(S(=O)(=O)N(C)Cc3ccccc3)cc2)co1,/,.,/,/,/,.
O=C(CCCCCCC(=O)Nc1ccccc1)NO,/,1.3µM,15µM,3.7µM,/,8.2µM
CCc1ccc(CN2C(=O)c3ccccc3C2C(=O)NC2CCCCCC2)cc1 (centres undefined),/,.,/,/,/,.
CCCNC(=S)N1CCC(C(=O)c2ccc(Cl)cc2)CC1,.,.,.,7.3µM,.,.
